Values joined by “and” are separate entries in the source; they are usually repeats but may differ in a detail not shown here. Identical values can stand only once. Active and inactive are the calls of the source.
Target: NADPH oxidase 2 (Homo sapiens) (UniProt P04839)
Test: NOX2-dependent H2O2 signal modulators, primary screen, NOX inhibitor project, cell-based, HEK293-NOX2, PMA-stimulated, Amplex Red fluorescence (AID 1159); note: test concentration not given here
Settings: 45 min, higher = more signal, called active from +8 up or from −8 down

NADPH oxidase 2 (Homo sapiens), sequence (P04839 whole entry, looked up): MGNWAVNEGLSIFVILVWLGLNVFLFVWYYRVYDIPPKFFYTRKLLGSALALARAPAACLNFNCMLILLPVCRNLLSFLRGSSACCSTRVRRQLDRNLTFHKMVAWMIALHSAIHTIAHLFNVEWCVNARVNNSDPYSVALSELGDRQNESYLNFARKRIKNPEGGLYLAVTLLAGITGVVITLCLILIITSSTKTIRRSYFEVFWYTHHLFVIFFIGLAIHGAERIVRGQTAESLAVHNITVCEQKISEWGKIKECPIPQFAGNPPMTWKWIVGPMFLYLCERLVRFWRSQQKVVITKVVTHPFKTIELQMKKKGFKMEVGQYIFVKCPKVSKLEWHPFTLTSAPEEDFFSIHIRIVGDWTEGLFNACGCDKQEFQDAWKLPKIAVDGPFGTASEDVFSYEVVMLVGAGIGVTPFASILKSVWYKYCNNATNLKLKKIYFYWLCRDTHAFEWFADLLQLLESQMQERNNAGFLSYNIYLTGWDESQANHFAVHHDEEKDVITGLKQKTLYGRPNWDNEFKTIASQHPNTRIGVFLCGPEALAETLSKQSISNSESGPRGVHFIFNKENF

z-score, inactive:
COC(=O)C1=C(C)N(Cc2ccccc2)[C@]23O[C@](C(=O)OC)(C(=O)N2[C@@H]1c1ccccc1)[C@@H](C(=O)OC)[C@H]3C(=O)OC 1.8 and -0.506
CO[C@@H]1COC(=O)CC=C[C@H](C)COC(=O)[C@H](C)NC(=O)CC=C[C@H]1C 2.01
COC(=O)C1=C(C)N(Cc2ccccc2)C2=C(C(C)=O)[C@H](c3ccccc3)[C@@](O)(C(=O)OC)C(=O)N2[C@@H]1c1ccccc1 2.34 and -3.45
C[N+](C)(C)CCCCNC(=O)[C@H]1C[C@H]2C(=O)N[C@@H](CCCC[N+](C)(C)C)C(=O)N2[C@H]1c1cccc(OCCO)c1 -0.187 and -1.8
CCOC(=O)NN=C1C[C@@H](O)[C@@H](O)[C@@H]2[C@@H]3C(=O)N(Cc4ccc5c(c4)OCO5)C(=O)[C@@H]3CC[C@@H]12 -0.00897
C[N+](C)(C)CCCCNC(=O)[C@H]1C[C@H]2C(=O)N[C@@H](CCCC[N+](C)(C)C)C(=O)N2[C@H]1c1ccc(O)cc1 -1.13 and -2.89
O=c1n(-c2ccccc2)c(=O)n2n1CC[C@@H]1C(=NOC[C@@H](O)COCc3ccco3)[C@H]3O[C@H]3[C@@H](O)[C@@H]12 1.06 and 0.176
C=C[C@@H](C)[C@H](O)c1ccc(O)c2ccccc12 -4.9 and -4.75
COC(=O)C1=C(C)N(Cc2ccccc2)C2=C(C(C)=O)C[C@@](O)(C(=O)OC)C(=O)N2[C@@H]1c1ccccc1 0.627 and 0.462
CCC[C@@H]1C[C@@]1(CCC)[C@@H](NC(=O)c1ccc(-c2ccccc2)cc1)c1cccc(Cl)c1 -1.8 and -1.74
C=CCN(CCCC)C(=O)C1N(CCOCCO)C(=O)C2C(C(=O)O)C3C=CC21O3 (stereo not given) 0.502 and 0.676
C=CCN(Cc1ccccc1)C(=O)C1N(CCOCCO)C(=O)C2C(C(=O)O)C3C=CC21O3 (stereo not given) 1.22 and 0.583
C=CC[C@@H](O)c1ccc(O)c2ccccc12 -5.68 and -5.98
CO[C@@H]1C=CCC(=O)N2CCC[C@H]2C(=O)OC[C@H](C)C(=O)OC[C@H]1C -0.773
CN1C(=O)C2CC=C([C@H]3Oc4ccccc4S(=O)(=O)N4CCC[C@@H]34)CC2C1=O (stereo not given in full) 0.514 and -0.289
CCOC(=O)c1ccc(NC(=O)O[C@H]2[C@H](OC(=O)Nc3ccccc3)[C@@H](OC(=O)Nc3ccccc3)[C@@H](OC)O[C@@H]2CO)cc1 0.0131 and -4.33
C=CCN(Cc1ccccc1)C(=O)C(c1cccs1)N(C(=O)/C=C\C(=O)O)c1c(Cl)cccc1CO (stereo not given) -0.0842 and 0.208
CC(CO)N1C(=O)[C@@H]2C3C(=O)OCCC=C[C@H]3OC23C=CCN(CCN2CCOCC2)C(=O)[C@@H]13 (stereo not given in full) 1.08 and 1
CO[C@H]1COC(=O)CC=C[C@@H](C)COC(=O)[C@@H](OCc2ccccc2)C=C[C@@H]1C 0.46
CCCC[C@@H]1CN2[C@@H](CC[C@@H](C)[C@@H]2c2ccc(Br)cc2)C(=O)O1 1.18 and -0.0488
CCN1C(=O)[C@H]2[C@H]3[C@H](O)[C@H](O)CC(=NOC[C@@H](O)COCc4ccco4)[C@@H]3CC[C@H]2C1=O -0.535 and 0.394
C=CCN(CCCCC)C(=O)C(c1cccs1)N(C(=O)/C=C\C(=O)O)c1ccc(CCO)cc1 (stereo not given) 0.259 and -0.0131
C=CCN(C(=O)C1N(c2c(Cl)cccc2CO)C(=O)C2C(C(=O)O)C3C=CC21O3)c1ccc(OC)cc1 (stereo not given) 0.868 and -0.148
C=CCN(CCCC)C(=O)C1N(C(C)(C)CO)C(=O)C2C(C(=O)O)C3C=CC21O3 (stereo not given) 0.209 and 0.495
C=C[C@@H](C)[C@@H](O)c1ccc(OCCO)cc1 -0.228 and -0.985
C=CCN(CCCCC)C(=O)C1N(C(C)(C)CO)C(=O)C2C(C(=O)O)C3C=CC21O3 (stereo not given) 1.02 and 0.298
CCOC(=O)[C@@H]1CC2O[C@]23C[C@@H]1C(=O)N1CCC[C@@H]1[C@H]3O[Si](C)(C)C(C)(C)C (stereo not given in full) 0.937 and 0.661
CCOC(=O)C[C@H]1[C@H](OC(=O)c2ccccc2-c2ccccc2)[C@@H](NC(=O)Cc2ccc(OC)cc2)c2cc(OCCCO)ccc2N1C(=O)Cc1ccc(OC)cc1 1.61 and 0.265
COC(=O)CC=C[C@@H](C)[C@@H](CO)NS(=O)(=O)c1ccc(C)cc1 -0.132 and 0.154
C[N+](C)(C)CCCCCCNC(=O)[C@@H]1C[C@@H]2C(=O)N[C@@H](CCCC[N+](C)(C)C)C(=O)N2[C@@H]1c1ccc(O)cc1 -0.441 and -0.988
COC(=O)C1=C(C)N(Cc2ccccc2)C2=C3C(=O)CCC[C@@H]3[C@@](O)(C(=O)OC)C(=O)N2[C@@H]1c1ccccc1 1.08 and -0.368
O=C1C[C@]2(c3ccc([N+](=O)[O-])cc3)C(=O)N(Cc3ccccc3)c3cc(CO)ccc3[C@H]2N1C1CCCCC1 0.139 and 1.55
CC(C)=CCCC(C)=CCON=C1C[C@@H](O)[C@@H](O)[C@@H]2[C@@H]3C(=O)N([C@@H](C)c4ccccc4)C(=O)[C@@H]3CC[C@H]12 -1.06
C[C@@H]1CC[C@H]2C(=O)NC[C@@H](O)CN2[C@H]1c1ccc(Br)cc1 -0.807 and 0.12
COc1ccc(O[C@H]2C=C[C@@H](c3ccccc3)O[C@@H]2COC(=O)CCC(C)=NO[C@H](C)c2cn([C@H](CO)Cc3ccccc3)nn2)cc1 -2.32 and -2.14
C=CCN(CCCC)C(=O)C(c1cccs1)N(C(=O)/C=C\C(=O)O)c1c(Cl)cccc1CO (stereo not given) 0.148 and 0.256
CC(CO)N1C(=O)[C@@H]2C3C(=O)OCCC=C[C@H]3OC23C=CCN(c2ccc(Cl)cc2)C(=O)[C@@H]13 (stereo not given in full) 1.59 and 1.47
C=CCN(C(=O)C(c1cccs1)N(CCOCCO)C(=O)/C=C\C(=O)O)C(C)(C)C (stereo not given) -0.302 and -0.0837
C=C[C@H](OC)[C@@H](O)c1ccc(O)c(F)c1 -1.01 and -0.872
CC(CO)N1C(=O)[C@@H]2C3C(=O)OCCC=C[C@H]3OC23C=CCN(C(C)(C)C)C(=O)[C@@H]13 (stereo not given in full) 0.793 and 1.49
